Experimental data reported in PubChem BioAssay (Tox21).
Records with an inconclusive call do not appear. Entries that show only a call come without a potency. A structure can be active in one record and inactive in another. Activity calls are given as the source filed them. Unless noted, calls follow the shape of the full dose curve.

What was measured:
[1] = Nuclear factor erythroid 2-related factor 2/antioxidant responsive element (Nrf2/ARE) small molecule agonists: qHTS cell viability counter screen in human keratinocytes (AID 1919968; active = well fitted curve in the direction sought with a large enough effect in the repeat runs; an effect the other way counts as inactive or inconclusive; also: nearly all actives have a fitted effect of over 55% in size)
Summary of the method: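 Seed 1,500 KeratinoSens cells per well, then incubate 5 h at 37 C/5% CO2. Add compounds in DMSO and incubate 23 h. Add CellTiter-Fluor, wait 1 h and read fluorescence.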

[2] = Nuclear factor erythroid 2-related factor 2/antioxidant responsive element (Nrf2/ARE) small molecule agonists: luciferase reporter gene qHTS assay in human keratinocytes (AID 1919969); also: nearly all actives have a fitted effect of over 35% in size; also: potency is read from the fitted curve at half-maximal effect
[3] = biological target: Gonadotropin-releasing hormone receptor (Homo sapiens) (UniProt P30968); assay: Human gonadotropin-releasing hormone receptor (GnRHR) small molecule agonists, calcium flux assay in GnRHR-HEK293 cells (AID 1920063); also: nearly all actives have a fitted effect of over 35% in size
Summary of the method: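 Cells: HEK293 stably expressing human GnRHR. Steps: overnight (18 h) culture, 1 h calcium dye loading at 37 C, compound addition, kinetic fluorescence read at 480/540 nm. Each compound tested at 15 concentrations in triplicate.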

[4] = G protein-coupled receptor (GPCR) small molecule agonists, calcium flux assay: HEK293 wild type cell line counter screen (AID 1920065)
Summary of the method: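 Counter-screen of the Tox21 10K library for non-specific calcium release: dye-loaded cells received compounds in DMSO and were monitored by kinetic fluorescence (480/540 nm, 3 min). Fifteen concentrations, run in triplicate.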

[5] = p53 small molecule agonists, cell-based qHTS assay with human liver microsomes (AID 1963577);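 also: p53 response element beta-lactamase reporter cells with liver microsomes plus NADPH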
Summary of the method: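 p53RE-bla cells; 5 h settle, 37 C/5% CO2; cpd + HLM 0.5 mg/mL + NADPH 0.5 mg/mL (final); 16 h 37 C; LiveBLAzer 2 h RT dark; fluorescence readout.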

[6] = p53 small molecule agonists, cell-based qHTS assay with human liver microsomes: qHTS cell viability counter screen (AID 1963579); also: nearly all actives have a fitted effect of over 45% in size
Summary of the method: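 Luminescent CellTiter-Glo read-out, 30 min at room temperature, gauged cytotoxicity in p53RE-bla cells exposed 16 h at 37 C to DMSO-dissolved compounds with metabolic activation by human liver microsomes and NADPH, each 0.5 mg/mL final.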

[7] = p53 small molecule agonists, cell-based qHTS assay with rat liver microsomes: qHTS cell viability counter screen (AID 1963580); also: nearly all actives have a fitted effect of over 45% in size
Summary of the method: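 Viability is assessed in parallel with the p53 reporter read: HCT-116 p53RE-bla cells receive compounds plus rat microsomes and NADPH (0.5 mg/mL final apiece), incubate 16 h at 37 C, and then CellTiter-Glo luminescence is recorded.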

[8] = p53 small molecule agonists, cell-based qHTS assay: qHTS cell viability counter screen (AID 1963581); also: nearly all actives have a fitted effect of over 45% in size
Summary of the method: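 Cells: HCT-116 with p53 response element-driven beta-lactamase. Treatment: 16 h, 37 C, compounds in DMSO. Read: CellTiter-Glo luminescence after 30 min RT.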

[9] = p53 small molecule agonists, cell-based qHTS assay (AID 1963582; active = well fitted activation curve with a large enough effect in the signal ratio in the repeat runs, not every such curve was filed as active; the % refers to the signal ratio)
Summary of the method: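 Quantitative HTS in p53RE-bla cells: after a 5 h settling period, compounds delivered in DMSO were left on cells for 16 h at 37 C, and reporter induction was measured as fluorescence following 2 h substrate loading.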

[10] = biological target: 5-hydroxytryptamine receptor 2A (Homo sapiens) (UniProt P28223); assay: 5-hydroxytryptamine receptor 2A (HTR2A) small molecule antagonists, cell-based qHTS assay (AID 1963586); also: nearly all actives have a fitted effect of over 45% in size
Summary of the method: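 Antagonist-mode intracellular calcium assay: DOI (4 nM) added after 5 min compound pre-incubation at room temperature to dye-loaded HTR2A-CHO cells. Fluorescence followed for 3 min, sampled every second.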

[11] = biological target: 5-hydroxytryptamine receptor 2A (Homo sapiens) (UniProt P28223); assay: 5-hydroxytryptamine receptor 2A (HTR2A) small molecule agonists, cell-based qHTS assay (AID 1963587); also: nearly all actives have a fitted effect of over 30% in size
Summary of the method: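 CHO cells stably expressing human HTR2A, plated 18 h, loaded with calcium dye 1 h at 37 C. Agonist mode: compounds added and intracellular calcium fluorescence recorded kinetically for 2 min at 1 sec intervals.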

[12] = biological target: Muscarinic acetylcholine receptor M1 (Homo sapiens) (UniProt P11229); assay: Cholinergic receptor muscarinic 1 (CHRM1) small molecule antagonists, cell-based qHTS assay (AID 1963588); also: nearly all actives have a fitted effect of over 40% in size; also: potency is read from the fitted curve at half-maximal effect
Summary of the method: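 CHRM1-CHO calcium-flux assay, antagonist mode. Cells were seeded 18 h, dye-loaded 1 h at 37 C and given compound for 5 min at RT, then acetylcholine was added at 50nM. FDSS fluorescence was read 3 min; 15 concentrations, three runs.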

[13] = biological target: Muscarinic acetylcholine receptor M1 (Homo sapiens) (UniProt P11229); assay: Cholinergic receptor muscarinic 1 (CHRM1) small molecule agonists, cell-based qHTS assay (AID 1963589); also: nearly all actives have a fitted effect of over 35% in size
Summary of the method: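 Agonist-mode qHTS in CHO cells stably carrying human muscarinic M1. Intracellular calcium is tracked by fluorescence every second after compound transfer; each compound runs at 15 concentrations in three independent runs.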

[14] = cAMP Responsive Elements (CRE) small molecule agonists, cell-based qHTS assay (AID 1963590)
Summary of the method: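 Agonist mode qHTS in CRE-bla HEK 293T cells: compounds dosed from DMSO for 3 h at 37 C/5% CO2, followed by LiveBLAzer B/G FRET substrate for 2 h at room temperature.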

[15] = cAMP Responsive Elements (CRE) small molecule antagonists, cell-based qHTS assay (AID 1963591; active = well fitted inhibition curve with a large enough effect in the signal ratio in the repeat runs, not every such curve was filed as active; the % refers to the signal ratio)
Summary of the method: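 Antagonist mode: test compounds are co-incubated with the adenylyl cyclase activator NKH477 (0.25 uM final) on CRE-bla HEK293T cells for 3 h at 37 °C, followed by LiveBLAzer substrate loading.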

[16] = biological target: Beta-2 adrenergic receptor (Homo sapiens) (UniProt P07550); assay: Adrenergic beta2 receptor (ADRB2) small molecule antagonists, cell-based qHTS assay (AID 1963592); also: series mostly up to about 92 µM; nearly all actives have a fitted effect of over 50% in size
Summary of the method: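 Cells (CHO, stable ADRB2 overexpression) incubated 18-20hr at 37C; compounds added from DMSO; agonist mix (1nM isoproterenol, 100uM IBMX, 25uM Ro-20-1724) added; 0.5hr RT; d2-cAMP and anti-cAMP-cryptate added; 1hr RT; 665/615 nm read.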

[17] = biological target: Beta-2 adrenergic receptor (Homo sapiens) (UniProt P07550); assay: Adrenergic beta2 receptor (ADRB2) small molecule agonists, cell-based qHTS assay (AID 1963593);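 also: CHO cells stably overexpressing human ADRB2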
Summary of the method: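 CHO cells stably over-expressing ADRB2 were plated overnight at 37C, then dosed with compounds plus a stimulation mix containing 100uM IBMX and 25uM Ro-20-1724 for 0.5hr at room temperature. cAMP was measured by HTRF competition, 1hr.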

[18] = biological target: D(2) dopamine receptor (Homo sapiens) (UniProt P14416); assay: Dopamine D2 receptor (DRD2) small molecule agonists, cell-based qHTS assay (AID 1963594); also: nearly all actives have a fitted effect of over 35% in size
Summary of the method: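 HEK293 cells stably expressing human DRD2, pre-treated with PDE inhibitor Ro20-1724 (0.1 mM final) and compound 10 min at room temperature, then stimulated with NKH477 (200nM […]) for 30 min. cAMP read by HTRF (665/620 nm).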

[19] = biological target: D(2) dopamine receptor (Homo sapiens) (UniProt P14416); assay: Dopamine D2 receptor (DRD2) small molecule antagonists, cell-based qHTS assay (AID 1963595; active = well fitted inhibition curve with a large enough effect in the signal ratio in the repeat runs, with a control signal flat; the % refers to the signal ratio)
Summary of the method: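 DRD2-HEK293; 0.1 mM Ro20-1724; cpd 10 min RT; NKH477 200 nM + quinpirole 12 nM, 30 min RT; HTRF cAMP (cAMP-d2/anti-cAMP cryptate), 665/620 nm ratio after 1 h.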

[20] = biological target: KiSS-1 receptor (Homo sapiens) (UniProt Q969F8); assay: Human kisspeptin (KISS1R) small molecule agonists, calcium flux assay in KISS1R-HEK293 cells (AID 1920064; active = well fitted curve in the direction sought with a large enough effect in the repeat runs; an effect the other way counts as inactive or inconclusive)
Summary of the method: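 Cells plated and incubated 18 h; dye added, 1 h at 37 C; compounds in DMSO pinned in; signal read at 480/540 nm every second for 3 min. Each compound tested at 15 concentrations in triplicate.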

Sequence of KiSS-1 receptor (Homo sapiens) (Q969F8 whole entry, looked up): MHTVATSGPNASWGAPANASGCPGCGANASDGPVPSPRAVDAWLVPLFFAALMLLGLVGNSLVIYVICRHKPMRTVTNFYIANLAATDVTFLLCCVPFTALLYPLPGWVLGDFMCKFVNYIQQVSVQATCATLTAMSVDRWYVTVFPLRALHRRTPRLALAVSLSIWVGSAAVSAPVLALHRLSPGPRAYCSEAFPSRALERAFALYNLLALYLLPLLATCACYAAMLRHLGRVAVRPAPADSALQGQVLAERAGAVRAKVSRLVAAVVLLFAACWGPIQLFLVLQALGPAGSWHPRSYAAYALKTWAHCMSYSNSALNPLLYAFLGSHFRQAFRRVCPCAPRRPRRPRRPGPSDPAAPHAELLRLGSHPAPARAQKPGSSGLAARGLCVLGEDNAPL
Sequence of Gonadotropin-releasing hormone receptor (Homo sapiens) (P30968 whole entry, looked up): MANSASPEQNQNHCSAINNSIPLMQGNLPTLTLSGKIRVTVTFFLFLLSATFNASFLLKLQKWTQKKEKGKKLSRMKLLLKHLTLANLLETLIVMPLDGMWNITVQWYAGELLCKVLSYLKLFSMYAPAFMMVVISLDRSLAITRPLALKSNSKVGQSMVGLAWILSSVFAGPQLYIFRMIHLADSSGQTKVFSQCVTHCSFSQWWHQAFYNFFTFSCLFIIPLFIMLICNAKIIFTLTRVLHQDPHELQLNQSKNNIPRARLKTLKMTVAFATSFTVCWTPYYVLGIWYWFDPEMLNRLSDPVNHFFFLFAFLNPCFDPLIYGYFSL
Sequence of 5-hydroxytryptamine receptor 2A (Homo sapiens) (P28223 whole entry, looked up): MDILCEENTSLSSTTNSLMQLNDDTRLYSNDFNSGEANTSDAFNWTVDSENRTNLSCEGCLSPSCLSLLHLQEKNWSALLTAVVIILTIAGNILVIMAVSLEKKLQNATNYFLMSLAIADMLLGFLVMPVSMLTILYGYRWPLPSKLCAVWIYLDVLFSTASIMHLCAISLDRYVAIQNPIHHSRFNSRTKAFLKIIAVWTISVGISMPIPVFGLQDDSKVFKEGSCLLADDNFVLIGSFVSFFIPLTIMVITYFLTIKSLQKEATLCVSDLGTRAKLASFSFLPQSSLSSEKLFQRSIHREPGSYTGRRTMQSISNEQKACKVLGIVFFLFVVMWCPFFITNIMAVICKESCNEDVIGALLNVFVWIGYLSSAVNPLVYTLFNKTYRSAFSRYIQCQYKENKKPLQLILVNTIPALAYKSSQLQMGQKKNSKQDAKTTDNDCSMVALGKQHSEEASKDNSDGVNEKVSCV
Sequence of Muscarinic acetylcholine receptor M1 (Homo sapiens) (P11229 whole entry, looked up): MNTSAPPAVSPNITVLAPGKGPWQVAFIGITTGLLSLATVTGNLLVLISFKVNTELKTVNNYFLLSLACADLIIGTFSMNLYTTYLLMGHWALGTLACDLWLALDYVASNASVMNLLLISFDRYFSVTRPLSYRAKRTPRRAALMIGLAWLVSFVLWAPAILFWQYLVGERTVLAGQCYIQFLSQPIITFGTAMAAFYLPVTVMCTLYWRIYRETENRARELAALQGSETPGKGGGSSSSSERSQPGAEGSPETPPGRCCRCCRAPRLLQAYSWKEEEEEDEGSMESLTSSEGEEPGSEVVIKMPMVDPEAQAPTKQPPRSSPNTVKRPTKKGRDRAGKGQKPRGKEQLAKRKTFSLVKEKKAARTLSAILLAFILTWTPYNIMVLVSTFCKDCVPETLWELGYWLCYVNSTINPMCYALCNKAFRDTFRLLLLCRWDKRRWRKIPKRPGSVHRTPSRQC
Sequence of Beta-2 adrenergic receptor (Homo sapiens) (P07550 whole entry, looked up): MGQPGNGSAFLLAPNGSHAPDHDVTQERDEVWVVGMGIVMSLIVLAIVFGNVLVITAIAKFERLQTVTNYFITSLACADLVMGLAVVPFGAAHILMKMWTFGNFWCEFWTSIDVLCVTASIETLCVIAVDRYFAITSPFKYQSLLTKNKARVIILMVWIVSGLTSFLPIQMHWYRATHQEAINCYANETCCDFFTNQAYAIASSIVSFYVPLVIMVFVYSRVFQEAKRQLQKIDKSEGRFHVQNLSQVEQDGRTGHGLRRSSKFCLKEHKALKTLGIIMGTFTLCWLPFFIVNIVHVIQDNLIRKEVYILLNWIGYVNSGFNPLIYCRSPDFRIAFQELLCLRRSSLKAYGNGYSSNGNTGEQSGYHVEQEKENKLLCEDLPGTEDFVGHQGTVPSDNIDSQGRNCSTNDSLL
Sequence of D(2) dopamine receptor (Homo sapiens) (P14416 whole entry, looked up): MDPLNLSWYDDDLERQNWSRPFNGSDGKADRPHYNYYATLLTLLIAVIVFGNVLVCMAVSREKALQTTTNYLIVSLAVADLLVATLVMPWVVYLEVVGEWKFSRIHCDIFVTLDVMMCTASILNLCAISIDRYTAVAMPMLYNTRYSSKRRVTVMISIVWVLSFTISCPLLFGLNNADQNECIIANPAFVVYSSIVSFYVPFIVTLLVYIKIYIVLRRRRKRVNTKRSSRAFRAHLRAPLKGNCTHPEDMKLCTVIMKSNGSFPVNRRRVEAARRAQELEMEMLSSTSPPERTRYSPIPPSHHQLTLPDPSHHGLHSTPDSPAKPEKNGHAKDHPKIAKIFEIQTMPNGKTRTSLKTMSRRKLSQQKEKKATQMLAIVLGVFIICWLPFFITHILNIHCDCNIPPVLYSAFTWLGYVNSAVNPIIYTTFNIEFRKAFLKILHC

| SMILES | Potency [1] | Potency [2] | Potency [3] | Potency [4] | Potency [5] | Potency [6] | Potency [7] | Potency [8] | Potency [9] | Potency [10] | Potency [11] | Potency [12] | Potency [13] | Potency [14] | Potency [15] | Potency [16] | Potency [17] | Potency [18] | Potency [19] | Potency [20] |
| --- | --- | --- | --- | --- | --- | --- | --- | --- | --- | --- | --- | --- | --- | --- | --- | --- | --- | --- | --- | --- |
| c1ccc2c(c1)oc1ccccc12 | inactive | inactive | inactive | inactive | inactive | inactive | inactive | inactive | inactive | inactive | inactive | inactive | inactive | inactive | inactive | inactive | inactive | inactive | inactive |  |
| c1ccc(NNc2ccccc2)cc1 | inactive | 55 µM (active) | inactive | inactive | inactive | inactive | inactive | inactive | inactive | inactive | inactive | inactive | inactive | inactive | inactive | inactive | inactive | inactive | inactive |  |
| C[N+](C)(C)CC(=O)O | inactive | inactive | inactive |  |  | inactive | inactive | inactive |  | inactive | inactive | inactive | inactive | inactive | inactive | inactive | inactive | inactive | inactive | inactive |
| CC(C)CCCCCOC(=O)c1ccccc1C(=O)OCCCCCC(C)C | inactive | inactive | inactive | inactive | inactive | inactive | inactive | inactive | inactive | inactive |  | 2.62 µM (active) | inactive | inactive | inactive | inactive | inactive | inactive | inactive |  |
| CNC(=O)Oc1c(C(C)(C)C)cc(C)cc1C(C)(C)C | inactive | 61.1 µM (active) | inactive | inactive | inactive | inactive | inactive | inactive | inactive | inactive | inactive | inactive | inactive |  | inactive | inactive | inactive | inactive | inactive |  |
| C[C@]12CC[C@H]3[C@@H](CC[C@@]45O[C@@H]4C(O)=C(C#N)C[C@]35C)[C@@H]1CC[C@@H]2O | inactive | 68.6 µM (active) and inactive | inactive |  |  | inactive | inactive | inactive |  | inactive | inactive | inactive | inactive |  |  | inactive |  | inactive | inactive | inactive |
